The compounds below were run on Plasmodium falciparum (assay: GSK_TCMDC: Inhibition of Plasmodium falciparum Dd2 in whole red blood cells, using parasite LDH activity as an index of growth. Test compounds present at 2uM).
Format: functional

| Structure (SMILES) | Inhibition [%] |
| --- | --- |
| O=C(NC1CCN(c2ccnc3ccccc23)C1)c1cccc(C(F)(F)F)c1.O=C(O)C(F)(F)F (configuration not stated) | 86 |
| CCCN1CCCN(Cc2cccc(NC(=O)c3ccc(-c4ccccc4)cc3)c2)CC1.O=C(O)C(F)(F)F | 15 |
| O=C(NCc1cccc(C(F)(F)F)c1)[C@@H]1CCCN1C(=O)c1ccc(O)c(-c2ccc(Cl)c(Cl)c2)c1 | 97 |
| CN(c1ccc(NC(=O)c2cccc(F)c2)cc1)C1CCCN(Cc2cccc(O)c2)C1.O=C(O)C(F)(F)F (configuration not stated) | 2 |
| Cl.N#Cc1ccc2c(c1)CCN(CCC1CCC(NC(=O)c3ccc(-c4ccccn4)s3)CC1)CC2 (configuration not stated) | 9 |
| O=C(Nc1ccc(-c2ccc(-c3nc4cc(C(F)(F)F)ccc4[nH]3)s2)cc1)c1c[nH]cn1 | 61 |
| CC(CN)OCn1cnc2c(N)ncnc21.Cl (configuration not stated) | 3 |

The compounds below were run on HepG2 (assay: GSK_TCMDC: Percent inhibition of human HepG2 cell line. Test compounds present at 10uM.).
Format: functional

| Structure (SMILES) | Inhibition [%] |
| --- | --- |
| CC(C)NCc1ccc(-c2cccc(NC(=O)c3ccc(F)cc3)c2)cc1.O=C(O)C(F)(F)F | 28 |
| CC(=O)Nc1nc(C(=O)Nc2ccc(-c3ccc(-c4nc5cc(F)ccc5[nH]4)cc3)cc2)cs1 | 17 |
| CN1CCN(CC(=O)Nc2ccc(-c3cccc(-c4nc5cc(F)ccc5[nH]4)c3)cc2)CC1 | 18 |
| O=C(Nc1cccc(-c2cccc(-c3nc4cc(C(F)(F)F)ccc4[nH]3)c2)c1)c1ccoc1 | 32 |
| CC(C)CNCc1cccc(-c2cccc(CN(CCCN3CCN(C)CC3)C(=O)CCC3CCCC3)c2)c1.O=C(O)C(F)(F)F | 45 |
| CCC(NCc1ccc(-c2cncc(C(=O)NCC(C)C)c2)cc1)c1ccccc1.O=C(O)C(F)(F)F (configuration not stated) | 14 |
| COc1cc2c(cc1NC(=O)CN1CCN(C(=O)c3ccco3)CC1)oc1ccccc12 | 13 |
| C/N=C(/Nc1c(Cl)cccc1Cl)N(C)C.O=C(O)/C=C/C(=O)O | 0 |
| COc1cc2nc(N3CCN(C(=O)c4ccco4)CC3)nc(NCc3ccccc3)c2cc1OC | 16 |
| CCC1CN(S(=O)(=O)c2ccc3c(c2)NC(=O)CC(=O)N3)c2cc(Cl)ccc2O1 (configuration not stated) | 0 |
| Cc1cc(N2CCCC2)nc(Nc2ccc(NC(=O)CC(C)C)cc2)n1 | 37 |
| O=C(Nc1ccc(CCNCc2ccccc2)cc1)Nc1ccc(OC(F)(F)F)cc1.O=C(O)C(F)(F)F | 0 |
| Cc1cccc(NC(=O)c2ccc(C(=O)NC3CCN(CC4CCCCC4)CC3)cc2)c1.O=C(O)C(F)(F)F | 14 |
| O=C(Nc1cccc(-c2nn3ncccc3c2-c2ccnc(Nc3ccc(N4CCOCC4)cc3)n2)c1)c1c(F)cccc1F | 75 |
| CC(C)=C(C(=O)OCc1ccccc1)N1C(=O)[C@@H](NC(c2ccccc2)(c2ccccc2)c2ccccc2)[C@H]1[S+]([O-])CC(=O)OC(C)(C)C (some centres not stated) | 0 |
| COC(=O)C(Cc1ccccc1)NC(=O)NC1CCN(c2ccnc(Nc3ccc(F)cc3)n2)C1 (configuration not stated) | 0 |
| O=C(NCc1ccc(C(F)(F)F)cc1)c1cccc(-c2nnc(-c3cccc(-c4cncnc4)c3)o2)c1 | 13 |
| N#CN1CC[C@H](CS(=O)(=O)c2cccc(Br)c2)C1 | 8 |
| COc1ccc2nccc(NC(=O)N3CCC(NCCOc4cc(F)cc(F)c4)CC3)c2n1.O=C(O)C(=O)O | 14 |
| O=C(O)C(F)(F)F.c1cc(CN2CCN(CCN3CCOCC3)CC2)cc(-c2ccc(-c3nc4ccccc4[nH]3)cc2)c1 | 23 |

| Structure (SMILES) | Inhibition [%] |
| --- | --- |
| CCc1cn2c3c(cc(C(=O)N[C@@H](Cc4ccccc4)[C@H](O)CNCc4ccccc4C)cc13)N(C)S(=O)(=O)CC2.O=CO | 3 |
| Cl.Cl.N=C(N)c1ccc(-c2cc(-c3cccc(C(=N)N)c3)on2)cc1 | 7 |
| CCC(=O)Oc1ccc(NC(=O)c2cccc(OC)c2)cc1 | 17 |
| COc1cccc(OC)c1-c1ccccc1NC(=O)N1CCCc2cc(C)ccc21 | 51 |
| CC(C)(C)N1CCC(N(Cc2ccc(-c3ccc(C(F)(F)F)cc3)cc2)C(=O)Cn2c(CCc3cccc(F)c3F)nc(=O)c3cccnc32)CC1.O=C(O)C(O)C(O)C(=O)O | 94 |
| CC(=O)Nc1ccc(COc2ccc(Nc3ccnc4cc(-c5ccccn5)ccc34)cc2)cc1.Cl | 99 |
| COc1ccc2[nH]c(C)cc(=NN=Cc3ccccc3Cl)c2c1 | 0 |
| CC(C)(C)c1cc(NC2CC2)nc(-c2ccccn2)n1 | 7 |
| Cc1cc(NC(=O)c2ccc(S(=O)(=O)N(Cc3ccccc3)C(C)C)cc2)no1 | 0 |
| Cc1onc(-c2ccccc2)c1-c1nc(NC2CCCC(C)C2)no1 (configuration not stated) | 22 |
| COc1cc2nc(NCCN3CCOCC3)n3nc(-c4ccccc4)nc3c2cc1OC | 15 |
| Cl.Cn1c2ccccc2c2c3ccccc3c(CNC(CO)(CO)CO)cc21 | 67 |
| COc1ccccc1N1CCN(Cc2c(O)ccc3cc(Br)ccc23)CC1 | 8 |
| O=C(NC1CCN(c2ccnc3ccccc23)C1)c1cccc(C(F)(F)F)c1.O=C(O)C(F)(F)F (configuration not stated) | 28 |
| CCCN1CCCN(Cc2cccc(NC(=O)c3ccc(-c4ccccc4)cc3)c2)CC1.O=C(O)C(F)(F)F | 34 |
| O=C(NCc1cccc(C(F)(F)F)c1)[C@@H]1CCCN1C(=O)c1ccc(O)c(-c2ccc(Cl)c(Cl)c2)c1 | 0 |
| CN(c1ccc(NC(=O)c2cccc(F)c2)cc1)C1CCCN(Cc2cccc(O)c2)C1.O=C(O)C(F)(F)F (configuration not stated) | 13 |
| Cl.N#Cc1ccc2c(c1)CCN(CCC1CCC(NC(=O)c3ccc(-c4ccccn4)s3)CC1)CC2 (configuration not stated) | 16 |
| O=C(Nc1ccc(-c2ccc(-c3nc4cc(C(F)(F)F)ccc4[nH]3)s2)cc1)c1c[nH]cn1 | 66 |
| CC(CN)OCn1cnc2c(N)ncnc21.Cl (configuration not stated) | 17 |

Reference: ChEMBL document CHEMBL1157539, “Thousands of chemical starting points for antimalarial lead identification” (Nature, 2010)
